Measurements as given in PubChem BioAssay AID1159580 (chemical genetic matrix, 2015).
Hit rate of the full screen: of about 5,500 compounds, about 2,000 (36%) were called active. Not shown: some 18% with an inconclusive outcome. Rule as the data show it: active = normalized growth mostly below about 0.91 (no sharp cut-off); inconclusive = no clear call, values can overlap the other calls; inactive = mostly above about 0.92. The list shows a part of the results.

Experiment: chemical genetic growth profiling, strain panel (AID 1159580);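 also: tested at 20 µM; growth read once vehicle control cultures reached saturation at 30 °C; 1 = growth at the plate median or of vehicle wells; lower values mean less growth of the strain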
Settings: growth OD

Measured: normalized growth

CO[C@@]1(NC(=O)Cc2cccs2)C(=O)N2C(C(=O)O)=C(COC(N)=O)CS[C@@H]21
inactive: S. cerevisiae deletion strains, locus YJR066W, strain TOR1, active compounds read low 0.995 | S. cerevisiae deletion strains, locus YKL009W, strain mrt4, active compounds read low 1.01 | S. cerevisiae deletion strains, locus YKL068W, active compounds read low 0.992 | S. cerevisiae deletion strains, locus YKL085W, strain MDH1 (second series), active compounds read low 0.992 | S. cerevisiae deletion strains, locus YKL085W, strain MDH1, active compounds read low 0.992 | S. cerevisiae deletion strains, locus YKL160W, strain elf1, active compounds read low 0.927 | S. cerevisiae deletion strains, locus YKL190W, strain CNB1, active compounds read low 1.01 | S. cerevisiae deletion strains, locus YKR001C, strain vps1, active compounds read low 0.995 | S. cerevisiae deletion strains, locus YKR026C, strain gcn3, active compounds read low 0.977 | S. cerevisiae deletion strains, locus YKR091W, strain srl3, active compounds read low 0.971 | S. cerevisiae deletion strains, locus YLL001W, strain dnm1, active compounds read low 0.966 | S. cerevisiae deletion strains, locus YLL026W, active compounds read low 0.986 | S. cerevisiae deletion strains, locus YLL041C, strain sdh2, active compounds read low 0.971 | S. cerevisiae deletion strains, locus YLR027C, strain aat2, active compounds read low 0.985 | S. cerevisiae deletion strains, locus YLR039C, strain RIC1, active compounds read low 0.998 | S. cerevisiae deletion strains, locus YLR058C, strain SHM2, active compounds read low 1.01 | S. cerevisiae deletion strains, locus YLR102C, strain apc9, active compounds read low 0.989 | S. cerevisiae deletion strains, locus YLR113W, strain HOG1, active compounds read low 1.06 | S. cerevisiae deletion strains, locus YLR221C, strain rsa3, active compounds read low 1 | S. cerevisiae deletion strains, locus YLR258W, strain gsy2, active compounds read low 0.976 | S. cerevisiae deletion strains, locus YLR262C, strain YPT6 (second series), active compounds read low 0.98 | S. cerevisiae deletion strains, locus YLR262C, strain YPT6, active compounds read low 1.01 | S. cerevisiae deletion strains, locus YLR268W, strain sec22, active compounds read low 0.993 | S. cerevisiae deletion strains, locus YLR320W, strain mms22, active compounds read low 0.977 | S. cerevisiae deletion strains, locus YLR330W, strain CHS5, active compounds read low 1 | S. cerevisiae deletion strains, locus YLR342W, strain FKS1 (second series), active compounds read low 0.985 | S. cerevisiae deletion strains, locus YLR342W, strain FKS1, active compounds read low 0.953 | S. cerevisiae deletion strains, locus YLR357W, strain rsc2, active compounds read low 0.915 | S. cerevisiae deletion strains, locus YLR370C, strain arc18, active compounds read low 0.961 | S. cerevisiae deletion strains, locus YLR371W, strain rom2, active compounds read low 0.992 | S. cerevisiae deletion strains, locus YLR384C, strain iki3, active compounds read low 0.968 | S. cerevisiae deletion strains, locus YLR418C, strain cdc73, active compounds read low 0.988 | S. cerevisiae deletion strains, locus YML016C, strain PPZ1, active compounds read low 1 | S. cerevisiae deletion strains, locus YML032C, strain rad52, active compounds read low 0.994 | S. cerevisiae deletion strains, locus YML120C, strain ndi1, active compounds read low 0.986 | S. cerevisiae deletion strains, locus YML124C, strain tub3, active compounds read low 0.993 | S. cerevisiae deletion strains, locus YMR058W, strain fet3, active compounds read low 0.984 | S. cerevisiae deletion strains, locus YMR078C, strain ctf18, active compounds read low 0.993 | S. cerevisiae deletion strains, locus YMR125W, strain sto1, active compounds read low 0.963 | S. cerevisiae deletion strains, locus YMR129W, active compounds read low 0.971 | S. cerevisiae deletion strains, locus YMR205C, strain PFK2, active compounds read low 0.988 | S. cerevisiae deletion strains, locus YMR223W, strain ubp8, active compounds read low 0.998 | S. cerevisiae deletion strains, locus YMR231W, strain pep5, active compounds read low 0.98 | S. cerevisiae deletion strains, locus YMR307W, strain GAS1, active compounds read low 0.975 | S. cerevisiae deletion strains, locus YNL067W, strain RPL9B, active compounds read low 1 | S. cerevisiae deletion strains, locus YNL071W, strain lat1, active compounds read low 0.973 | S. cerevisiae deletion strains, locus YNL153C, strain GIM3, active compounds read low 1.02 | S. cerevisiae deletion strains, locus YNL183C, strain NPR1, active compounds read low 1 | S. cerevisiae deletion strains, locus YNL209W, strain ssb2, active compounds read low 0.972 | S. cerevisiae deletion strains, locus YNL233W, strain BNI4, active compounds read low 1 | S. cerevisiae deletion strains, locus YNL248C, strain rpa49, active compounds read low 0.916 | S. cerevisiae deletion strains, locus YNL250W, strain rad50, active compounds read low 1.01 | S. cerevisiae deletion strains, locus YNL271C, strain bni1, active compounds read low 0.985 | S. cerevisiae deletion strains, locus YNL298W, strain CLA4, active compounds read low 0.975 | S. cerevisiae deletion strains, locus YNL307C, strain MCK1, active compounds read low 1 | S. cerevisiae deletion strains, locus YNL322C, strain KRE1 (second series), active compounds read low 0.972 | S. cerevisiae deletion strains, locus YNL322C, strain KRE1, active compounds read low 1.01 | S. cerevisiae deletion strains, locus YNR049C, strain mso1, active compounds read low 0.953 | S. cerevisiae deletion strains, locus YNR052C, strain pop2, active compounds read low 1 | S. cerevisiae deletion strains, locus YOL006C, strain TOP1, active compounds read low 1.08 | S. cerevisiae deletion strains, locus YOL012C, strain htz1 1.61 | S. cerevisiae deletion strains, locus YOL147C, strain pex11, active compounds read low 0.992 | S. cerevisiae deletion strains, locus YOR001W, strain rrp6, active compounds read low 1 | S. cerevisiae deletion strains, locus YOR061W, strain CKA2, active compounds read low 1.01 | S. cerevisiae deletion strains, locus YOR069W, strain VPS5, active compounds read low 1 | S. cerevisiae deletion strains, locus YOR070C, strain gyp1, active compounds read low 0.979 | S. cerevisiae deletion strains, locus YOR080W, strain dia2, active compounds read low 0.986 | S. cerevisiae deletion strains, locus YOR083W, strain WHI5, active compounds read low 0.894 | S. cerevisiae deletion strains, locus YOR106W, strain vam3, active compounds read low 0.951 | S. cerevisiae deletion strains, locus YOR136W, strain idh2, active compounds read low 1 | S. cerevisiae deletion strains, locus YOR144C, strain elg1, active compounds read low 0.998 | S. cerevisiae deletion strains, locus YOR184W, strain ser1, active compounds read low 1.02 | S. cerevisiae deletion strains, locus YOR231W, strain MKK1, active compounds read low 1.09 | S. cerevisiae deletion strains, locus YOR265W, strain rbl2, active compounds read low 0.999 | S. cerevisiae deletion strains, locus YOR270C, strain vph1, active compounds read low 0.936 | S. cerevisiae deletion strains, locus YOR290C, strain snf2, active compounds read low 0.945 | S. cerevisiae deletion strains, locus YOR316C, strain cot1, active compounds read low 0.995 | S. cerevisiae deletion strains, locus YPL051W, strain arl3, active compounds read low 0.977 | S. cerevisiae deletion strains, locus YPL078C, strain atp4, active compounds read low 0.937 | S. cerevisiae deletion strains, locus YPL106C, strain sse1, active compounds read low 0.96 | S. cerevisiae deletion strains, locus YPL240C, strain hsp82, active compounds read low 0.984 | S. cerevisiae deletion strains, locus YPL256C, strain CLN2, active compounds read low 1.08 | S. cerevisiae deletion strains, locus YPR119W, strain clb2, active compounds read low 0.992 | S. cerevisiae deletion strains, locus YPR141C, strain kar3, active compounds read low 0.994 | S. cerevisiae deletion strains, locus YPR163C, strain tif3, active compounds read low 1 | S. cerevisiae deletion strains, locus YPR167C, strain met16, active compounds read low 0.998 | S. cerevisiae deletion strains, strain wtn01, active compounds read low 0.99 | S. cerevisiae strains, strain wild type, active compounds read low 1.01
